# Screens as filed in PubChem BioAssay.
# This is a sample that favours compounds with a hit; in the whole collection about 13% have one here.
# LASV entry inh: blocks Lassa virus binding to or entry into cells. Potency, µM (top dose mostly 37.9 µM), for the others: top-dose activity change, negative = inhibition, usual class: inhibitors. Lassa virus pseudotype entry inhibition, cell reporter. hit rate 1.2% among 300,000; calls by dose curve; tested in HEK293 cells; further: potency means the concentration at half of the fitted maximal effect; on the % scale 0 is the no-effect control and ±100 the full control effect; nearly all actives have a fitted effect of over 50% in size
# Shiga toxin inh: blocks Shiga toxin action in Vero cells | hit rate 9.2% among 290,000 | Vero cells, Shiga toxin protein synthesis inhibition reporter | inhibition, % at 38.7 µM; in the data active means inhibition mostly above about 28%, no sharp cut-off; inactive means mostly below about 43%; further: 0% is about no effect
# FMDV antiviral: antivirals against foot and mouth disease virus. AID 1159524. Potency, µM (doses to about 57.9 µM), without a hit: at the highest dose activity change, negative = inhibition, usual class: inhibitors. FMDV antiviral cell-based qHTS. hit rate 1.2% among 410,000; calls by dose curve; tested in HEK293T cells; further: read-out not given here; potency means the concentration at half of the fitted maximal effect; on the % scale 0 is the no-effect control and ±100 the full control effect; nearly all actives have a fitted effect of over 45% in size
# HCV inh: blocks hepatitis C virus; Huh7.5.1 HCVcc-Cre infection, luciferase reporter, 44 h; Potency, µM (doses to about 41.8 µM), inactives show at the highest dose activity change, negative = inhibition, usual class: inhibitors; hit rate 3.4% among 340,000; AID 651820; active means well fitted inhibition curve with a large enough effect; inconclusive means small, poorly fitted or top-dose-only effect, or another doubt; inactive means no such curve, though single readings can be large or run the other way; further: potency means the concentration at half of the fitted maximal effect; on the % scale 0 is the no-effect control and ±100 the full control effect
#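 Compounds are dispensed onto cells plated 4 h earlier at 1,000 per well, with HCVcc-Cre virus (about 0.5 moi) added next. Following 44 h of culture, luminescent signal is measured for 15 sec after 15 min with substrate at room temperature.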
# MARV entry inh: Marburg virus entry inhibition; hit rate 1.8% among 300,000; Marburg virus pseudotyped entry inhibition, cell reporter; Potency, µM (doses to about 37.8 µM), for inactives: top-dose activity change, negative = inhibition, most hits filed as inhibitors; calls by dose curve; tested in HEK293 cells; further: potency means the concentration at half of the fitted maximal effect; on the % scale 0 is the no-effect control and ±100 the full control effect
# CHX counter: affects cycloheximide protein synthesis inhibition readout, counter-screen | cell reporter, cycloheximide protein synthesis inhibition counterscreen | max response, % | hit rate 12% among 300,000; in the data active means max response mostly above about 13%, no sharp cut-off; inactive means mostly below about 14%; further: read at 38.3 µM for the half of the compounds with a filed dose; 0% is about no effect
# * marks the source's active call; other numbers are inactive results; ? = inconclusive; nt = no result shown; [ ] = remark or other dose.
SMILES,LASV entry inh,Shiga toxin inh,FMDV antiviral,HCV inh,MARV entry inh,CHX counter
COC(=O)c1cccc(-n2c(C)cc(/C=C3\SC(=O)NC3=O)c2C)c1,nt,nt,35%,nt,nt,nt
O=C(NC(=S)Nc1ccccc1N1CCCC1)c1cccs1,nt,55*,38%,?,nt,51*
CCOC(=O)c1ccc(NC(=O)CSc2nc3ccccc3c(=O)n2CCNC(C)=O)cc1,-9%[46.1 µM],nt,-9%,nt,nt,nt
COc1ccc(N2CCN(Cc3nc4ccccc4[nH]3)CC2)cc1,7%[46.1 µM],38,-16%,16%,?,2
C[C@@H](C(=O)Nc1ccc2ccccc2c1)[C@H]1C[C@]1(C)[C@H](NS(=O)(=O)c1ccc(-c2ccccc2)cc1)c1ccccc1,-21%,7,3%,22%[8.37 µM],12µM*,8
CCCn1c(SCC(=O)Nc2nc(C)cs2)nnc1-c1cccnc1,20%,-6,2%,-18%,-1%,11
CC(OC(=O)c1cccc(NS(C)(=O)=O)c1)C(=O)Nc1ccc2c(c1)OCO2 (stereo not given),-21%,nt,?,7.1µM*,-26%,nt
CCOC(=O)NC(=O)/C(C=Nc1ccc(Cl)cc1)=C(\C)O,-14%,-3,-3%,12%,-4%[46.1 µM],-2
CCC(=O)Nc1cccc(NC(=O)c2ccc3c(c2)OCCO3)c1,12%,56*,nt,?,7%,50*
CC(C)=CCCC1(C)C=Cc2c(O)c3c(c(CC=C(C)C)c2O1)OC12C(=CC4CC1C(C)(C)OC2(C/C=C(/C)C(=O)O)C4O)C3=O (stereo not given),nt,nt,10µM*,nt,nt,nt
COc1ccc(S(=O)(=O)N2CCOCC2)cc1C(=O)NCC(c1ccccc1)c1ccccc1,?,nt,-2%,?,?,nt
CC(OC(=O)CCCc1nc2ccccc2s1)C(N)=O (stereo not given),-17%,31,3%,1%,-1%[46.1 µM],13
Cc1cc2c(C)nc(-c3ccccc3)nc2o1,29%,107*,73%,3.5µM*,2%[46.1 µM],39*
CCOC(=O)CCc1c(C)nc2c(c(C)nn2-c2ccc(C)cc2)c1C,-3%[46.1 µM],0,-6%,13%,15%[46.1 µM],-1
Cc1ccccc1NC(=O)Cc1nnc(SCC(=O)c2ccc(Br)cc2)n1C,-10%,2,2%,-17%,17%,7
COc1ccc(-c2noc(-c3ccc(Cl)cc3)n2)cc1,?,48*,25%,?,?,25*
Cc1ccc2nc(C)c(C(=O)NN=C3CCCCCC3)n2c1,nt,-12,-20%,13%,nt,0
COc1ccc(/C=N/NC(=O)c2cccc([N+](=O)[O-])c2)cc1OC(=O)c1ccccc1,?,-14,33%,11µM*,?,10
O=C(CSc1nc2ccccc2s1)c1ccc(O)cc1O,nt,59*,12%,-2%,nt,22*
CCOC(=O)C1=C(CSc2nc3c(cc2C#N)CN(C)CC3)OC(N)=C(C#N)C1c1ccccc1 (stereo not given),8%,-1,-27%,?,?,-2
N#C/C(=N/Nc1ccc(OC(F)(F)F)cc1)C(N)=S,nt,75*,10%,?,nt,57*
CC(C)(C)NCC(=Cc1ccccc1)C(=O)c1ccccc1,7.1µM*,nt,8.9µM*,?,7.9µM*,nt
CCCc1cc(C(=O)NCc2ccccc2)no1,nt,59*,88%,5%,nt,27*
O=c1c2ccccc2nc(Cc2cccc([N+](=O)[O-])c2)n1-c1ccc(O)cc1,0%,-3,-29%,0%,3%[46.1 µM],9
O=C(N/N=C/c1ccncc1)c1ccc(NC(=O)c2ccc(Cl)cc2)cc1,-1%[46.1 µM],18,-6%,-14%,?,-2
SMILES,LASV entry inh,Shiga toxin inh,FMDV antiviral,HCV inh,MARV entry inh,CHX counter
O=C(Cc1cccs1)NCc1ccc(Cl)cc1Cl,-4%[46.1 µM],104*,18%,-5%,-2%[46.1 µM],42*
CC1=C(C(=O)OCC2CCCO2)C(c2ccc(C)o2)C2=C(CC(c3ccc(N(C)C)cc3)CC2=O)N1 (stereo not given),nt,-11,nt,?,-4%,12
COc1cc(C(=O)N/N=C/C2CC=CCC2)cc(OC)c1OC (stereo not given),?,-1,10%,-8%,?,3
O=c1c(-c2ccccc2)nc2ccccc2n1C(c1ccccc1)c1nc2ccccc2[nH]1 (stereo not given),nt,nt,0%,nt,nt,nt
Cc1cc(C)c(-c2cc(C(F)(F)F)no2)c(=O)[nH]1,-31%[14.3 µM],-4,4%,8%,?,-2
N#C/C(=C\c1ccccc1C(F)(F)F)C(=O)Nc1ccccc1,4%,-3,22%,1%,-2%,17*
Cc1cccc(NC(=O)CSc2cccc3cccnc23)c1,nt,31,13%,7%,nt,14*
